# Laboratory results reported in the supplement of paper PMC3334620.
# The full ranking holds about 33,000 sequences; the median of “E-score (-0.5 to 0.5)” is about -0.0034, and the highest 2% start at about 0.25. What follows is part of a selection rich in the highest values, with near analogues and random picks from the rest.
# Molecular target: T1, Yap3 (UniProt P38749)
# T1 sequence: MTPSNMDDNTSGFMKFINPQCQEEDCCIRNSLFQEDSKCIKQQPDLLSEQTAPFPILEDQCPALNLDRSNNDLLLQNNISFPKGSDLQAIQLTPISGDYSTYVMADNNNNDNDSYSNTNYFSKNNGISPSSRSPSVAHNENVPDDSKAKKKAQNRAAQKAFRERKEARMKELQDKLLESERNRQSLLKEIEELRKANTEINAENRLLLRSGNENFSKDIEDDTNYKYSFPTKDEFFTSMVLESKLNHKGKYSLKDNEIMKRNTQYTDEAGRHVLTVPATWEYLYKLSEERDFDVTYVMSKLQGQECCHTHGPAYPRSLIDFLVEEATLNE
# Assay: PBM E-score (8-mer binding enrichment) (E-score (-0.5 to 0.5)); higher = stronger / more preferred TF binding
# Conditions: protein concentration: 100 nM; construct: GST-full length
# Method: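 Universal 'all 10-mer' protein binding microarrays (Agilent AMADID 015681) probed with GST-tagged S. cerevisiae TFs (full-length or DBD) made by in vitro transcription/translation (PURExpress), about 100-200 nM. Bound TF was detected with fluorescent anti-GST. Each ungapped 8-mer (which stands for itself and its reverse complement) is scored by the PBM enrichment score (E-score), a modified Wilcoxon-Mann-Whitney statistic from -0.5 to +0.5, computed with the Universal PBM Analysis Suite. Scale: above 0.35 generally sequence-specific binding.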
row,Sequence,PBM E-score
1,AGTAACGA,-0.0656
2,ATAAAAAT,0.199
3,ATGGCAAT,0.0617
4,AACATTAC,0.149
5,GGCATCGA,-0.125
6,ACTAAGTG,-0.00977
7,ATTGCAGG,0.073
8,ATGCGCAC,0.0993
9,GCGAATCA,0.173
10,ATATCAGG,-0.0437
11,AGCAAAGA,0.0203
12,TGGGGACA,-0.0974
13,ACCATATG,0.122
14,TCTAATCA,0.185
15,AGTAAAAA,0.208
16,ACAGAAAA,0.198
17,ACGCACGT,-0.206
18,TAATTATA,0.285
19,TACTAACA,0.294
20,CATGCTTC,-0.024
21,ATTCGTTA,0.25
22,TATACTGA,0.295
23,GCATAATA,0.283
24,GGAAGGTA,-0.0252
25,CAGCCTAA,-0.12

row,Sequence,PBM E-score
1,GTAGCGTA,0.0978
2,ATAGGGCC,-0.174
3,CCAACTCC,0.117
4,GTTACCAA,0.221
5,ATCTTTCA,0.207
6,CTGCCCTA,-0.132
7,AAAATACG,0.234
8,CCAAAATA,0.211
9,AAAGACAA,0.261
10,TCGGGCCA,-0.132
11,CATTGTTC,0.125
12,ACGCGTAA,0.0957
13,AATTATGA,0.278
14,ATGAATGC,0.0737
15,ATATTCAC,0.254
16,ATTTAGTA,0.289
17,CTGACTAC,-0.0607
18,CACTAATA,0.225
19,ATTTAATC,0.212
20,GAAAGCAC,0.112
21,CGACGTCA,0.0828
22,GATGGGGA,-0.0817
23,TAGGCCCA,-0.198
24,CGGTAATA,0.202
25,ATAATTTA,0.303

row,Sequence,PBM E-score
1,ATGTAAGG,0.129
2,CGCTATCC,0.0718
3,AAACATAC,0.0457
4,GGAGCCTA,-0.0407
5,AGCATTCG,-0.106
6,ATATAAAA,0.249
7,ATACGTCA,0.0839
8,ATTCAATC,0.0991
9,CCCACGTC,-0.122
10,AAATTACT,0.304
11,ACAGACAA,0.285
12,ATATGATA,0.264
13,GCGATTTA,0.0749
14,CAAATTAA,0.155
15,ATTATAAA,0.231
16,CGCCAACC,-0.193
17,GAACATAA,0.134
18,GATTCAAA,0.0843
19,CTATCTCA,-0.0511
20,CATCCTTA,-0.00117
21,CCTATTAA,0.0368
22,ACAGATGG,0.00201
23,ACCATATC,0.0587
24,CTCTATTA,0.0839
25,ATTTCATA,0.239

row,Sequence,PBM E-score
1,TTTACAAA,0.262
2,CTGTGATA,-0.106
3,GGAATCGA,-0.059
4,CTCCTACC,-0.275
5,CTGTTTCA,0.0525
6,ACAGGGTG,-0.126
7,ACCTCCTC,-0.145
8,AGTAAGTA,0.221
9,AAACACTC,0.0568
10,AAAATTAT,0.257
11,AACCATCC,-0.0788
12,GTATCAAA,0.187
13,CAAAAATA,0.332
14,GACATACA,0.256
15,CTTTACGA,-0.0493
16,ATACATAA,0.285
17,TACATACA,0.209
18,ATTGCAAT,0.283
19,ATCCGTTA,0.284
20,CGTACAAA,0.108
21,CTCCCATC,0.0634
22,ACAGCCAT,-0.0294
23,CTTATAAA,0.187
24,AAAAGTTA,0.195
25,GTTTAAAA,0.0984

row,Sequence,PBM E-score
1,AATATTAC,0.31
2,ATTTTACC,0.297
3,CAAGGGGG,-0.226
4,ATTATATC,0.16
5,ATACAAAA,0.284
6,AATGAAAT,0.21
7,TCCTTTCA,0.062
8,TTTATAAA,0.277
9,AGGTTACA,-0.0016
10,GATAGAAA,0.187
11,GTATCAGA,-0.0367
12,AAGATGAT,0.0727
13,GTATCTTA,0.267
14,CAAGTTCA,-0.00101
15,CGGCATTA,0.21
16,AATTACGG,0.235
17,CTTATTGA,0.0574
18,TCCATCCA,-0.0216
19,ATACTACC,0.0377
20,TAATGAAA,0.218
21,TATTAAAA,0.217
22,CACGAAAA,0.176
23,GCTAATAC,0.176
24,CAATACTA,0.0409
25,ATAATACG,0.292

row,Sequence,PBM E-score
1,CCAGTCTC,-0.22
2,GATAGTAA,0.11
3,GCTGCTCC,-0.307
4,ACCCAGAA,0.158
5,GATATATC,0.133
6,ACTACGTC,-0.0702
7,GTCTTCGA,-0.122
8,ATACATAC,0.0937
9,CATGATTA,0.28
10,ATTAACAC,0.273
11,ACCTAGAC,-0.229
12,ATAAATTA,0.365
13,AAAATATG,0.256
14,AAGTTATG,0.256
15,AAGTATAT,0.135
16,ACTTGTCC,0.0688
17,TCGTAGAA,-0.0144
18,CGTAATCA,0.349
19,AATATGAC,0.223
20,AAATAAAA,0.224
21,CATGATTC,0.0254
22,ACGGCTAT,-0.0939
23,GTCTGCAA,-0.0254
24,ATTACAAG,0.166
25,ATATAGAC,0.123

row,Sequence,PBM E-score
1,GGGGAGAC,-0.304
2,GTAAAATA,0.117
3,CGCAGCGA,-0.0766
4,ACGCGGGG,-0.0549
5,GAACCCGA,-0.121
6,AAAGTACC,0.176
7,TCCATGGA,0.142
8,ATTCAGAA,0.0683
9,GTTCACGA,0.0641
10,AATTTTAA,0.212
11,TGTTGGAA,0.122
12,AATGCAAG,0.0231
13,CTATCAAG,0.067
14,GCTACTAA,0.138
15,AATTATTC,0.256
16,CGGGTGGC,-0.289
17,CAATGCTG,-0.114
18,GTAAATAC,0.0284
19,CTACTAGC,0.097
20,AAATGATT,0.19
21,ACGTAGTG,0.0166
22,ATTGAATC,0.0178
23,GTTTAATA,0.272
